Laboratory results published in PubChem BioAssay (Tox21).
“And” between values parts separate entries of the source, which are not always exact repeats. Equal values may be shown once. Results filed as inconclusive are left out. Entries that show only a call come without a potency. The source holds several records for some structures; these can differ, active in one and inactive in another. The source made the active and inactive calls. Calls follow the shape of the dose curve; as a rule, active = well fitted curve in the direction sought with a large enough effect in the repeat runs; inconclusive = weak or mixed curves; inactive = no such curve, though single readings can be large; an effect the other way counts as inactive or inconclusive.

Legend:
[1] = qHTS RealTime-Glo MT Cell Viability Assay in HepG2 cells - 24 hour (AID 1224867); also: nearly all actives have a fitted effect of over 50% in size
In short: (§1)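 HepG2 suspension premixed with RealTime-Glo reagents is plated at 600 cells per well and left 5 h at 37 C/5% CO2. Compounds in DMSO then go in, and bioluminescence reflecting viable cell number is recorded over 40 h.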

[2] = qHTS RealTime-Glo MT Cell Viability Assay in HEK293 cells - 32 hour (AID 1224868); also: top concentration of the series differs between compounds; nearly all actives have a fitted effect of over 50% in size
In short: (§2)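 Reads taken at 0, 8, 16, 24, 32 and 40 h from the same wells. HEK293 cells (600/well) carried RealTime-Glo reagents from seeding, with compound added after a 5 h settle at 37 C.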

[3] = A CellTox Green Cytotoxicity Assay to monitor cytotoxicity in HEK293 cells - 0 hour (AID 1224869); also: nearly all actives have a fitted effect of over 50% in size; also: potency is read from the fitted curve at half-maximal effect
In short: (§3)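 Read-out: fluorescence of a cell-impermeant cyanine dye staining DNA of dead cells, proportional to cytotoxicity. HEK293, 600 cells/well with reagent, compound (23 nL DMSO) added after 5 h; reads at 0, 8, 16, 24, 32, 40 h.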

[4] = qHTS RealTime-Glo MT Cell Viability Assay in HepG2 cells - 40 hour (AID 1224870); also: nearly all actives have a fitted effect of over 50% in size
In short: (§4)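 HepG2 cells (600/well) mixed with RealTime-Glo MT reagent, settled 5 h at 37 C/5% CO2 before compound addition. Nonlytic NanoLuc luminescence from viable-cell prosubstrate reduction read repeatedly during 40 h treatment at 37 C.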

[5] = A CellTox Green Cytotoxicity Assay to monitor cytotoxicity in HEK293 cells - 40 hour (AID 1224871); also: nearly all actives have a fitted effect of over 45% in size; also: potency is read from the fitted curve at half-maximal effect
In short: as §3

[6] = qHTS RealTime-Glo MT Cell Viability Assay in HEK293 cells - 16 hour (AID 1224872)
In short: as §2

[7] = qHTS RealTime-Glo MT Cell Viability Assay in HepG2 cells - 8 hour (AID 1224873); also: nearly all actives have a fitted effect of over 55% in size
In short: as §4

[8] = qHTS RealTime-Glo MT Cell Viability Assay in HEK293 cells - 40 hour (AID 1224874); details: RealTime-Glo luminescence; max response: stronger effect = lower value; also: nearly all actives have a fitted effect of over 50% in size
In short: (§5)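 Luminescence readout at each listed time point; HEK293, 600 cells/well, RealTime-Glo MT reagent added with cells; compounds pinned (23 nL in DMSO) after 5 h at 37 C; continuous culture at 37 C.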

[9] = A CellTox Green Cytotoxicity Assay to monitor cytotoxicity in HEK293 cells - 24 hour (AID 1224875); also: series mostly up to about 77 µM; nearly all actives have a fitted effect of over 45% in size
In short: as §3

[10] = A CellTox Green Cytotoxicity Assay to monitor cytotoxicity in HepG2 cells - 16 hour (AID 1224876); also: nearly all actives have a fitted effect of over 45% in size
In short: (§6)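 HepG2, 600 cells/well premixed w/ CellTox Green; 5 h settle, 37 C/5% CO2; pintool cpd add (DMSO); 37 C, 40 h; fluorescence read at 0, 8, 16, 24, 32, 40 h.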

[11] = qHTS RealTime-Glo MT Cell Viability Assay in HepG2 cells - 32 hour (AID 1224877); also: nearly all actives have a fitted effect of over 55% in size
In short: as §1

[12] = A CellTox Green Cytotoxicity Assay to monitor cytotoxicity in HepG2 cells - 24 hour (AID 1224878); also: nearly all actives have a fitted effect of over 45% in size; also: potency is read from the fitted curve at half-maximal effect
In short: as §6

[13] = A CellTox Green Cytotoxicity Assay to monitor cytotoxicity in HepG2 cells - 40 hour (AID 1224879); also: nearly all actives have a fitted effect of over 40% in size; also: potency is read from the fitted curve at half-maximal effect
In short: as §6

[14] = qHTS RealTime-Glo MT Cell Viability Assay in HEK293 cells - 0 hour (AID 1224880)
In short: as §5

[15] = A CellTox Green Cytotoxicity Assay to monitor cytotoxicity in HEK293 cells - 32 hour (AID 1224881); also: nearly all actives have a fitted effect of over 40% in size; also: potency is read from the fitted curve at half-maximal effect
In short: as §3

[16] = A CellTox Green Cytotoxicity Assay to monitor cytotoxicity in HepG2 cells - 0 hour (AID 1224882); also: nearly all actives have a fitted effect of over 35% in size
In short: as §6

[17] = A CellTox Green Cytotoxicity Assay to monitor cytotoxicity in HepG2 cells - 32 hour (AID 1224883); also: nearly all actives have a fitted effect of over 50% in size; also: potency is read from the fitted curve at half-maximal effect
In short: as §6

[18] = A CellTox Green Cytotoxicity Assay to monitor cytotoxicity in HEK293 cells - 8 hour (AID 1224884); also: nearly all actives have a fitted effect of over 35% in size; also: potency is read from the fitted curve at half-maximal effect
In short: as §3

Structure (SMILES)	outcome [1]	Potency [2]	Potency [3]	outcome [4]	Potency [5]	outcome [6]	outcome [7]	max response [8]	Potency [9]	Potency [10]	outcome [11]	Potency [12]	Potency [13]	outcome [14]	Potency [15]	Potency [16]	Potency [17]	Potency [18]
CCOP(=S)(OCC)Oc1cnc2ccccc2n1	inactive	inactive	inactive	inactive	inactive	inactive	inactive	0.949% (inactive)	inactive	inactive	inactive	inactive	inactive	inactive	inactive	inactive	inactive	inactive
CC(NC(C)(C)C)C(=O)c1cccc(Cl)c1 (centres undefined)	inactive	inactive	inactive	inactive	inactive	inactive	inactive	6.38% (inactive) and -11.6% (inactive)	inactive		inactive	inactive	inactive	inactive	inactive	inactive	inactive	inactive
CCCN(CCC)c1c([N+](=O)[O-])cc(C(F)(F)F)cc1[N+](=O)[O-]	inactive	inactive	1.55 µM (active) and inactive	inactive	inactive	inactive	inactive	-12.8% (inactive) and 1.59% (inactive)		inactive	inactive	inactive	inactive	inactive	1.55 µM (active) and inactive	inactive	inactive	1.23 µM (active) and inactive
Clc1ccccc1Cl	inactive	inactive	inactive	inactive	inactive	inactive		2.45% (inactive) and -10.4% (inactive)	inactive	inactive	inactive	inactive	inactive and 54.9 µM (active)		inactive	inactive	inactive	inactive
CC(Br)C(=O)O (centres undefined)	inactive	inactive	inactive	inactive	inactive	inactive	inactive	0.901% (inactive) and -24.8% (inactive)	inactive	inactive	inactive	inactive	inactive	inactive	inactive	inactive	inactive	inactive
CCN(CC)CCO	inactive	inactive	inactive	inactive	inactive	inactive	inactive	2.53% (inactive) and -12.7% (inactive)	inactive	inactive	inactive	inactive	inactive	inactive	inactive	inactive	inactive	inactive
CCC[N+](=O)[O-]	inactive	inactive	inactive	inactive	38.2 µM (active) and inactive	inactive	inactive	7.7% (inactive)	inactive	inactive	inactive	24.1 µM (active) and inactive	24.1 µM (active) and inactive	inactive	inactive	inactive	21.5 µM (active) and inactive	inactive
C#CC(C)(C)NC(=O)c1cc(Cl)cc(Cl)c1	inactive	inactive	inactive	inactive	inactive	inactive		-9.66% (inactive)	inactive	inactive	inactive	inactive	inactive	inactive	inactive	inactive	inactive	inactive
CN(C)[C@@H]1C(=O)C(C(N)=O)=C(O)[C@@]2(O)C(=O)C3=C(O)c4c(O)cccc4[C@@](C)(O)[C@H]3C[C@@H]12	inactive	inactive	inactive	inactive	inactive	inactive	inactive	8.71% (inactive) and 13.3% (inactive) and -4.27% (inactive)	inactive		inactive	inactive	inactive	inactive	inactive	inactive	inactive	inactive
O=NN1CCCC1	inactive	inactive	inactive	inactive	inactive	inactive	inactive	-15.8% (inactive) and -5.95% (inactive)	inactive		inactive		57.5 µM (active) and inactive	inactive	inactive	inactive		inactive and 21.9 µM (active)
CCC12COCN1COC2		inactive	inactive	inactive	inactive	inactive	inactive	1.37% (inactive) and 3.08% (inactive)	inactive	inactive	inactive	inactive	inactive	inactive	inactive	inactive	inactive	inactive
CCCCN(CCCC)SN(C)C(=O)Oc1cccc2c1OC(C)(C)C2	inactive		inactive	inactive	inactive		inactive	-26.5% (inactive)	inactive	inactive	inactive	inactive	inactive	inactive	inactive	inactive	inactive	inactive
COP(N)(=O)SC (centres undefined)		inactive	inactive	inactive	inactive	inactive	inactive	-1.86% (inactive) and 15.3% (inactive)	inactive		inactive	inactive	inactive		inactive	inactive	inactive	inactive
